Source: publication PMC5540273 (PLoS ONE, 2017)

What was measured:
Conditions in all cases: concentration: 1 μM, replicates: in singlicate; n = 1
[1] = test system: DDR2
[2] = test system: T1, DLK
T1 construct: gene MAP3K12

[3] = test system: T2, DMPK2
T2 construct: gene CDC42BPG

[4] = test system: DMPK
[5] = test system: T3, DRAK1
T3 construct: gene STK17A

[6] = test system: T4, DRAK2
T4 construct: gene STK17B

[7] = test system: DYRK1A
[8] = test system: DYRK1B
[9] = test system: DYRK2
[10] = test system: EGFR
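Further: KINOMEscan kinase panel screen.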

CS(=O)(=O)CCNCc1nc(-c2ccc3ncnc(Nc4ccc(OCc5cccc(F)c5)c(Cl)c4)c3c2)cs1.Cl [GW583340]
%Inh [1]: 20%
%Inh [2]: 2%
%Inh [3]: 0%
%Inh [4]: 0%
%Inh [5]: 7%
%Inh [6]: 17%
%Inh [7]: 12%
%Inh [8]: 20%
%Inh [9]: 16%
%Inh [10]: 99.9%

FC(F)(F)c1ccc(-c2nn3ncccc3c2-c2ccnc(Nc3cccc(C(F)(F)F)c3)n2)cc1 [GW828205]
%Inh [1]: 25%
%Inh [2]: 7%
%Inh [3]: 0%
%Inh [4]: 7%
%Inh [5]: 0%
%Inh [6]: 18%
%Inh [7]: 0%
%Inh [8]: 41%
%Inh [9]: 31%
%Inh [10]: 11%

CN1c2ccc(-c3ccc(C(=O)NCCO)cc3)cc2-c2[nH]ncc2S1(=O)=O
%Inh [1]: 0%
%Inh [2]: 29%
%Inh [3]: 7%
%Inh [4]: 0%
%Inh [5]: 24%
%Inh [6]: 29%
%Inh [7]: 47%
%Inh [8]: 49%
%Inh [9]: 31%
%Inh [10]: 0%

CC(C)(C)c1ccc(-n2cnc3c(N)ncnc32)cc1 [SKF-97263]
%Inh [1]: 13%
%Inh [2]: 0%
%Inh [3]: 0%
%Inh [4]: 0%
%Inh [5]: 85%
%Inh [6]: 5%
%Inh [7]: 15%
%Inh [8]: 21%
%Inh [9]: 3%
%Inh [10]: 38%

Clc1cccc(-c2nc(Nc3ccncc3)c3ccccc3n2)c1 [GW873004]
%Inh [1]: 32%
%Inh [2]: 0%
%Inh [3]: 84%
%Inh [4]: 4%
%Inh [5]: 0%
%Inh [6]: 10%
%Inh [7]: 12%
%Inh [8]: 57%
%Inh [9]: 7%
%Inh [10]: 10%

Fc1ccc(-c2ncn(CCCNCc3ccccc3)c2-c2ccncc2)cc1
%Inh [1]: 3%
%Inh [2]: 0%
%Inh [3]: 55%
%Inh [4]: 3%
%Inh [5]: 0%
%Inh [6]: 0%
%Inh [7]: 22%
%Inh [8]: 22%
%Inh [9]: 10%
%Inh [10]: 17%

Cl.c1ccc(Cn2ccc3cc(Nc4ncnc5ccccc45)ccc32)cc1 [GW275568]
%Inh [1]: 16%
%Inh [2]: 6%
%Inh [3]: 5%
%Inh [4]: 0%
%Inh [5]: 0%
%Inh [6]: 0%
%Inh [7]: 4%
%Inh [8]: 0%
%Inh [9]: 9%
%Inh [10]: 100%

COc1ccc(-c2oc3ncnc(N)c3c2-c2ccc(OC)cc2)cc1 [SB-589132]
%Inh [1]: 70%
%Inh [2]: 52%
%Inh [3]: 2%
%Inh [4]: 0%
%Inh [5]: 4%
%Inh [6]: 0%
%Inh [7]: 15%
%Inh [8]: 0%
%Inh [9]: 18%
%Inh [10]: 0%

CC(C)N1CCC(n2cnc(-c3ccc(F)cc3)c2-c2ccnc(N)n2)CC1 [SB-223132]
%Inh [1]: 38%
%Inh [2]: 0%
%Inh [3]: 11%
%Inh [4]: 0%
%Inh [5]: 7%
%Inh [6]: 7%
%Inh [7]: 0%
%Inh [8]: 5%
%Inh [9]: 0%
%Inh [10]: 10%

Cl.Fc1ccccc1COc1ccc(Nc2ncnc3ccc(-c4nnc(C(F)(F)F)o4)cc23)cc1Cl [GW424170]
%Inh [1]: 18%
%Inh [2]: 11%
%Inh [3]: 11%
%Inh [4]: 0%
%Inh [5]: 4%
%Inh [6]: 0%
%Inh [7]: 4%
%Inh [8]: 0%
%Inh [9]: 11%
%Inh [10]: 99.4%

Oc1ccc2ncnc(Nc3ccc(OCc4ccccc4)cc3)c2c1 [GI262866]
%Inh [1]: 7%
%Inh [2]: 11%
%Inh [3]: 0%
%Inh [4]: 0%
%Inh [5]: 0%
%Inh [6]: 0%
%Inh [7]: 16%
%Inh [8]: 0%
%Inh [9]: 18%
%Inh [10]: 100%

COc1ccc(Nc2nccc(N3CCC(NC(=O)c4cccc(NC(C)=O)c4)C3)n2)cc1 (centres unmarked) [GSK1379732]
%Inh [1]: 41%
%Inh [2]: 33%
%Inh [3]: 0%
%Inh [4]: 13%
%Inh [5]: 24%
%Inh [6]: 0%
%Inh [7]: 8%
%Inh [8]: 87%
%Inh [9]: 7%
%Inh [10]: 16%

CCc1nc(-c2cccc(N(C)S(=O)(=O)c3ccccc3)c2)c(-c2ccnc(Nc3ccc(N4CCN(C(C)=O)CC4)nc3)n2)s1 [GSK1645895]
%Inh [1]: 5%
%Inh [2]: 0%
%Inh [3]: 22%
%Inh [4]: 0%
%Inh [5]: 3%
%Inh [6]: 0%
%Inh [7]: 0%
%Inh [8]: 0%
%Inh [9]: 29%
%Inh [10]: 79%

C[C@@H]1CCN(C(=O)CO)C[C@@H]1N(C)c1ncnc2[nH]ccc12
%Inh [1]: 0%
%Inh [2]: 0%
%Inh [3]: 0%
%Inh [4]: 8%
%Inh [5]: 3%
%Inh [6]: 13%
%Inh [7]: 0%
%Inh [8]: 0%
%Inh [9]: 0%
%Inh [10]: 1%

Nc1n[nH]c2nnc(-c3ccccc3)cc12 [SB-517389]
%Inh [1]: 7%
%Inh [2]: 0%
%Inh [3]: 0%
%Inh [4]: 0%
%Inh [5]: 0%
%Inh [6]: 0%
%Inh [7]: 72%
%Inh [8]: 92.4%
%Inh [9]: 57%
%Inh [10]: 34%

Nc1nccc2scc(-c3ccc4c(c3)CCN4C(=O)Cc3cc(F)ccc3F)c12 [GSK2587663]
%Inh [1]: 1%
%Inh [2]: 21%
%Inh [3]: 13%
%Inh [4]: 0%
%Inh [5]: 3%
%Inh [6]: 5%
%Inh [7]: 0%
%Inh [8]: 12%
%Inh [9]: 5%
%Inh [10]: 21%

Cn1ccc2ncnc(Nc3ccc(Oc4cccc(Cl)c4)c(Cl)c3)c21
%Inh [1]: 4%
%Inh [2]: 0%
%Inh [3]: 5%
%Inh [4]: 0%
%Inh [5]: 4%
%Inh [6]: 1%
%Inh [7]: 22%
%Inh [8]: 55%
%Inh [9]: 33%
%Inh [10]: 100%
